Dicer processing = inhibitors of human Dicer processing of pre-microRNA; Q9UPY3; cat-ELCCA pre-miR-21 Dicer processing, chemiluminescence; hits give high values; z-score at 25 µM; actives 6% (n = 47,000); in the data active means z-score above about 3, passing the limit was not always enough;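 further: plate controls were vehicle for no effect and no enzyme for full effect; higher signal means more uncleaved substrate so more Dicer inhibition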
* = called active by the depositor. The entries come from a sample that favours hits as a whole.

`Cn1c(Cc2nn(C)c(=O)c3ccccc23)nnc1SCC(=O)c1ccccc1` gave Dicer processing -0.95.
`O=C(N1CCN(CCO)CC1)N1c2ccccc2C=Cc2ccccc21` gave Dicer processing -0.57.
Screening CCn1c(/C=C/c2c(C)n(C)c3ccccc23)nc2ccccc2c1=O returned Dicer processing 1.34.
COc1cccc(Nc2nc3ccccc3s2)c1 was read as Dicer processing 0.59.
Screening CCN(CC)Cc1cc(O)c(CN(CC)CC)cc1O returned Dicer processing -2.04.
O=S(=O)(c1ccccc1)c1ccc(S(=O)(=O)N2CCCC2)s1 was read as Dicer processing -0.58.
Screening Clc1ccc(OCc2nc(-c3cccs3)no2)cc1 returned Dicer processing 1.32.
`O=c1c(-c2cccc(Cl)c2)c(C(F)(F)F)oc2cc(O)ccc12` gave Dicer processing -1.33.
Screening COC(=O)c1cnc(NNC(=O)Cc2ccccc2)nc1C(F)(F)F returned Dicer processing -0.62.
Screening COc1cccc(OC)c1C(=O)NC(=O)Nc1c(Cl)cc([N+](=O)[O-])cc1Cl returned Dicer processing -0.54.
`c1ccc(CNc2cc(-c3ccccc3)[nH]n2)cc1` gave Dicer processing -3.85.
For OC1CCCCC1NCCNc1nccc(C(F)(F)F)n1 (stereo not given) the results were Dicer processing -0.25.
For CC(C)CC1CC(C)(c2csc(Nc3ccccc3)n2)OC1=O (stereo not given) the results were Dicer processing -0.72.
For CCOC(=O)c1nc(Nc2ccccc2OCC)c2ccccc2n1 the results were Dicer processing -0.07.
Screening Cc1nn(C(=O)c2ccc(Cl)cc2)c(C)c1Sc1ccc(C(F)(F)F)cn1 returned Dicer processing 1.43.
Screening Nc1nc2c(-c3ccc([N+](=O)[O-])cc3)nnn2c2ccccc12 returned Dicer processing 3.88*.
Cc1cc(C)cc(Oc2c(C(F)(F)F)oc3cc(O)ccc3c2=O)c1 was read as Dicer processing 0.79.
Screening CCOc1cc(C2C(C(=O)OCCOC)=C(C)NC3=C2C(=O)CCC3)ccc1O (stereo not given) returned Dicer processing 1.31.
Nc1ccc2oc(-c3cccc(Cl)c3)nc2c1 was read as Dicer processing 2.27.
For CC(C)(CC(=O)O)CC(=O)N1CCN(c2ccccn2)CC1 the results were Dicer processing 4.06*.
Screening O=C(Nc1csc(Cc2ccsc2)n1)O/N=C/c1c(Cl)cccc1Cl returned Dicer processing -1.03.
Screening COc1ccc(/C=N/N=C(\NC(=O)Nc2ccccc2)SCc2ccc(F)cc2)cc1 returned Dicer processing 2.91.
For Cc1onc(-c2ccccc2)c1C(=O)NC1CCSC1=O (stereo not given) the results were Dicer processing -0.7.
For Cn1c(=O)c2c(ncn2CC(=O)Nc2ccc(Cl)cc2)n(C)c1=O the results were Dicer processing 2.09.
Screening C=CCN1C(=O)C(O)(CC(=O)c2ccc3c(c2)CCCC3)c2ccccc21 (stereo not given) returned Dicer processing 1.27.
Screening CC(C)C(=O)Nc1nc(NC(=O)C(C)C)nc(-c2ccccc2C(F)(F)F)n1 returned Dicer processing 3.21*.
Screening O=c1c(=O)n2c(nn1Cc1ccccc1Cl)sc1ccccc12 returned Dicer processing -1.29.
`CC1CN(Cc2c(O)ccc3c(=O)c(-c4ccccc4)coc23)CC(C)O1` (stereo not given) gave Dicer processing 26.5.
CCOC(=O)c1c(C)oc2c1c1c(c3ccccc32)OCN(C2CCS(=O)(=O)C2)C1 (stereo not given) was read as Dicer processing 0.36.
`Cn1c(=O)c2c(nc3n(-c4ccc(O)cc4)c(-c4ccc(Cl)cc4)cn23)n(C)c1=O` gave Dicer processing -0.68.
For Clc1cccc(C2CC(c3ccccc3)=NN2c2ccccc2)c1 (stereo not given) the results were Dicer processing -0.36.
`O=C1C2C3c4ccccc4C(c4ccccc43)C2C(=O)N1c1ccc(Cl)c(Cl)c1` (stereo not given) gave Dicer processing 1.05.
For Cc1ccc2ccc(C(Nc3ccccn3)c3ccccc3)c(O)c2n1 (stereo not given) the results were Dicer processing 5.91*.
CCCc1ccc(-c2ccc(C(=O)Oc3ccc(C)nc3)cc2)nc1 was read as Dicer processing -1.13.
Screening COc1cc(C)c(S(=O)(=O)N2CCN(Cc3ccc4c(c3)OCO4)CC2)cc1C returned Dicer processing 0.76.
Screening Clc1ccc(-c2nc(-c3ccncc3)no2)cc1 returned Dicer processing 1.73.
`N#C/C(=N\Nc1ccc(F)cc1)C(=O)NCC1CCCO1` (stereo not given) gave Dicer processing 3.77*.
`CCN(CCS(=O)(=O)c1ccc(Cl)cc1)C(=S)Nc1ccccc1Cl` gave Dicer processing 0.44.
Cc1nn(-c2ccccc2)c2c1C1=C(C(=O)CC(C)(C)C1)C(c1ccc(N(C)C)cc1)N2 (stereo not given) was read as Dicer processing 3.4*.
Screening O=C(CSc1nccc(-c2cccs2)n1)c1cc(-c2ccc(Cl)c(Cl)c2)no1 returned Dicer processing 4.02*.
For O=S(=O)(Nc1ccc(-n2ccc(C(F)(F)F)n2)cc1)c1cccc(Cl)c1Cl the results were Dicer processing 2.52.
O=C1CC(NCC2CCCO2)C(=O)N1c1ccc(F)cc1 (stereo not given) was read as Dicer processing -2.45.
CCc1cc2c(cc1C(=O)Cn1cc([N+](=O)[O-])nc1C)C(C)(C)CCC2(C)C was read as Dicer processing -1.17.
Screening C=CCN1C(=O)C(O)(CC(=O)c2ccc(C)cc2C)c2ccccc21 (stereo not given) returned Dicer processing -1.03.
Cc1ccc(C(=O)CSc2n[nH]c(-c3ccco3)n2)cc1C was read as Dicer processing -0.82.
For Cc1cc2nc(SCC(=O)Nc3ccc4c(c3)OCO4)[nH]c2cc1C the results were Dicer processing 2.31.
O=C(O)c1ccccc1-c1c2ccc3cc(O)ccc3c2oc2c1ccc1cc(=O)ccc12 was read as Dicer processing 4.28*.
COc1cc(/C=N/NC(=S)NCCc2ccccc2)cc(OC)c1OC was read as Dicer processing -0.71.
Screening c1cc(-c2nc3ccccc3o2)nc(-c2nc3ccccc3o2)c1 returned Dicer processing 0.28.
Screening O=C(Cn1c(-c2ccccc2)cc(=O)n2ncnc12)N/N=C/c1ccc2c(c1)OCO2 returned Dicer processing -0.78.
Screening O=C1C(=O)N2C(=C1C(=O)N1CCOCC1)c1ccccc1CC21CCCC1 returned Dicer processing -1.08.
`COc1ccccc1Nc1n[nH]c(C)c1[N+](=O)[O-]` gave Dicer processing 1.93.
Screening CCCc1cnc(N2CCCN(C(=O)OC(C)(C)C)CC2)nc1 returned Dicer processing -1.05.
`O=C(CSc1n[nH]c(=O)n1-c1ccccc1)c1ccc2c(c1)OCCO2` gave Dicer processing 1.23.
Screening COc1cc(/C=N/N(C)C(=S)Nc2cccc(Cl)c2C)cc(OC)c1OC returned Dicer processing 0.65.
Screening CC1CCN(C(=O)Cn2cc(C(=O)C3CC3)c3ccccc32)CC1 returned Dicer processing 5.13*.
Screening O=C(CC1Sc2ccccc2NC1=O)NNC(=O)c1ccc(Cl)cc1 (stereo not given) returned Dicer processing -3.11.
For CCc1nnc2sc(-c3ccc(N)cc3)nn12 the results were Dicer processing 3.38*.
Cn1c(NCc2ccccc2)nc2c1c(=O)n(Cc1ccccc1Cl)c(=O)n2C was read as Dicer processing -0.69.
`O=C(O)CCCNc1ncnc2ccccc12` gave Dicer processing -0.76.
For COc1cc(OC)cc(C(C)(C)OC(=O)N[C@@H](CCC(N)=O)C(=O)O)c1 the results were Dicer processing 1.39.
For COC(=O)c1sc(C(C)(C)C)cc1NC(=O)Nc1ccc(Cl)cc1 the results were Dicer processing 0.93.
Cc1c(S(=O)(=O)c2ccc(Cl)cc2)csc1S(=O)(=O)N1CCCC1 was read as Dicer processing 3*.
Cn1c(=O)n(CC(=O)O)c(=O)c2c1nc1n2CCN1c1ccc(F)cc1 was read as Dicer processing 5.44*.
For CCN1C(=O)C2(/C(=C(/O)c3ccc(OC)cc3)C(=O)C(=O)N2CCCOC)c2ccccc21 (stereo not given) the results were Dicer processing 1.97.
`CCN(CC)C(=O)/C(C#N)=C/c1cc(O)c(O)c([N+](=O)[O-])c1` gave Dicer processing 3.81*.
CCOc1ccc2c(=O)c(Oc3ccc(OC)cc3)c(C(F)(F)F)oc2c1 was read as Dicer processing -0.43.

Screening data: PubChem, Center for Chemical Genomics, University of Michigan
